Hit rate of the full screen: of about 30,000 compounds, about 130 (0.43%) were called active. Shown is part of a subset that was picked to be rich in actives. A number with no mark means an inactive call. Cut-off read from the data, not from the text of the source: active = activation above about 65%; inactive = the rest.
Biological target: Lysosomal acid glucosylceramidase (Homo sapiens) (UniProt P04062)
Assay: GBA activity enhancers in patient fibroblasts, primary screen, cell-based (AID 784);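 note: 0% = vehicle wells and 100% = positive control wells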
Settings: L444P Gaucher fibroblasts, 4-MU-glucoside fluorescence, 3 days; at 10 µM; active compounds read high

Sequence of Lysosomal acid glucosylceramidase (Homo sapiens) (P04062 whole entry L483P): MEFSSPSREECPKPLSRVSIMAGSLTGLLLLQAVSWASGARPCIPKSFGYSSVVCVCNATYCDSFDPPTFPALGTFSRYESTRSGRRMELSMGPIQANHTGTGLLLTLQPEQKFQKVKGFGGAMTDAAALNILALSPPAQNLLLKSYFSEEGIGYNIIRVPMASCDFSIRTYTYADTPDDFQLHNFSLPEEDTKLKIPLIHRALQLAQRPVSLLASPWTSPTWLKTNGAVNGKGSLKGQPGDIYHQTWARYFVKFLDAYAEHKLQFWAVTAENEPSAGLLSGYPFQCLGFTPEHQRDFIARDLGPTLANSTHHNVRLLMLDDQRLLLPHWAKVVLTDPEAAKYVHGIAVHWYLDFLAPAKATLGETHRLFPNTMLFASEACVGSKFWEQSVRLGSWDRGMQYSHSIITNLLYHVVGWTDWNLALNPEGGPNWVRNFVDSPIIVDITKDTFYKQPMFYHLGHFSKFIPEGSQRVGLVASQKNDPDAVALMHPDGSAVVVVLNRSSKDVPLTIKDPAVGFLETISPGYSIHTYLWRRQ

Going from `CCn1c2c(c3ccc(OC)cc31)CCCC2=O` to `COc1ccc(NC(=O)c2c(C)oc3c2CCCC3)cc1`, the activation rises from -2.82% to 9.49%.

Compared with `O=C(COc1ncnc2ccccc12)NC(=O)NCc1ccccc1`, `O=C(Cn1nnc(-c2ccccc2)n1)NCc1ccccc1` is lower in activation: -9.58% for the first, -40% for the second.

Going from `CCCOc1cccc(C(=O)Nc2nnn(CCC)n2)c1` to `CCOC(=O)C(CCOc1cccc(CC)c1)C(=O)OCC`, the activation rises from -14.1% to -0.5%.

Going from `Cc1ccc(OCc2nc(C#N)c(N3CCCC3)o2)cc1` to `Cc1cc(C)c2nc(N3CCCC3)c(C#N)cc2c1`, the activation rises from -34.7% to 18.1%.

Compared with `Cc1ccc(OCCCC(=O)N2CCOCC2)c(C)c1`, `CCOc1cc(CO)ccc1OCC(=O)N1CCCCC1` is higher in activation: 9.81% for the first, 38.3% for the second.

Compared with `Cc1cc(N2CCN(Cc3ccc4c(c3)OCO4)CC2)n2ncnc2n1`, `COc1ccc(-c2csc(N3CCN(Cc4ccc5c(c4)OCO5)CC3)n2)cc1` is lower in activation: 4.34% for the first, -17.4% for the second.

First: CC(C)(C)c1nc(NCC2CCCO2)c2nnn(Cc3ccccc3)c2n1 (stereo unspecified)
Second: CCc1nc(N2CCN(c3nc(C)cc(C)n3)CC2)c2oc3ccccc3c2n1
The activation of the first is lower: -23.9% for the first, -1.58% for the second.

Going from `O=CN1CCN(C2CC(=O)N(c3ccc4c(c3)OCO4)C2=O)CC1` (stereo unspecified) to `O=C(Nc1nc2cc3c(cc2s1)OCCO3)c1cccc(S(=O)(=O)N2CCOCC2)c1`, the activation rises from -20.8% to 0.12%.

First: CC1(C)CC(=O)C=C(NCCCN2CCCC2=O)C1
Second: Cn1c(=O)n(C)c(=O)n(CC(=O)N2CCCCC2)c1=O
The activation of the first is higher: 48.7% for the first, -12.6% for the second.

Going from `NC(CSC12CC3CC(CC(C3)C1)C2)C(=O)O` (stereo unspecified) to `CC(Cc1cccs1)NC(=O)NC1CCCCC1` (stereo unspecified), the activation rises from -2.09% to -0.56%.

Compared with `CCOC(=O)C1CCCN(C(=O)c2cncc(Br)c2)C1` (stereo unspecified), `CCCCn1c(SCC(=O)N2CCC(C(=O)OCC)CC2)nc2cc(S(N)(=O)=O)ccc21` is higher in activation: -20.7% for the first, -6.49% for the second.

Going from `OC(COc1ccccc1)Cn1cc(Br)cn1` (stereo unspecified) to `O=C(COc1ccccc1)N1CCc2ccccc2C1`, the activation rises from -62.4% to -2.86%.

First: COc1ccc(-c2nnc(SC(C)C#N)o2)cc1 (stereo unspecified)
Second: c1ccc(-c2nnc(SCc3nc4ccccc4[nH]3)o2)cc1
The activation of the first is higher: -2.02% for the first, -6.36% for the second.

First: CC1(C)SC2c3ccccc3C(=O)N2[C@@H]1C(=O)NCc1ccco1 (stereo partly specified)
Second: CC1(c2ccccc2Cl)NC(=O)N(CC(=O)NC(=O)NCc2ccco2)C1=O (stereo unspecified)
The activation of the first is higher: -2.64% for the first, -9.6% for the second.

Going from `C=CCn1cnc2scc(-c3ccccc3)c2c1=O` to `C=CCn1c(N)c(S(=O)(=O)c2cccs2)c2nc3ccccc3nc21`, the activation falls from -7.71% to -13.8%.

Compared with `CCN1C(=O)C(C(=O)NC(C)c2ccccc2)C2CC1(C)Oc1ccccc12` (stereo unspecified), `CC1Cc2ccccc2N1C(=O)Cn1cnc2ccccc2c1=O` (stereo unspecified) is lower in activation: -6.62% for the first, -14.5% for the second.

Compared with `CC(C)C(C(=O)NC1CCCCC1)N(CC1CCCO1)C(=O)CNS(=O)(=O)c1ccc(F)cc1` (stereo unspecified), `O=C(COc1ccc2c3c(c(=O)oc2c1)CCC3)NC1CCCCC1` is higher in activation: -1.42% for the first, 9.84% for the second.

First: CCc1c(C)sc(NC(=O)OC)c1C(=O)N1CCOCC1
Second: Cc1cc(NC(=O)COC(=O)c2ccc(F)c(S(=O)(=O)N3CCOCC3)c2)no1
The activation of the first is lower: -9.88% for the first, -7.98% for the second.

Compared with `Cc1nc2nc3c(cn2n1)C(=O)CC(c1ccccc1)C3` (stereo unspecified), `CC1CC(c2ccccc2)n2nc(NC(=O)c3cccs3)nc2N1` (stereo unspecified) is lower in activation: -10.1% for the first, -23.6% for the second.

Going from `CC(=O)Nc1cccc(NC(=O)c2c(-c3ccccc3)noc2C)c1` to `Cn1nc(-c2ccc(N3CCOCC3)c(NC(=O)c3ccccc3)c2)c2ccccc2c1=O`, the activation falls from -9.69% to -54.8%.

Compared with `CCCn1c(SCC(=O)Nc2cccc(C(=O)OCC)c2)nnc1-c1ccoc1C`, `CCOc1ccccc1-n1c(SCC(=O)N2CCCC2)nnc1-c1ccoc1C` is higher in activation: -19.7% for the first, 0.64% for the second.

First: CCCCc1nc2ccccc2c(=O)n1NC(=O)c1c(O)c2cccc3c2n(c1=O)CC3
Second: Cc1cccc(N2CC(C)Cn3c2nc2c3c(=O)n(CC(=O)OCc3ccccc3)c(=O)n2C)c1 (stereo unspecified)
The activation of the first is higher: 3.98% for the first, -17.9% for the second.

Compared with `Cc1c(NC(=O)Nc2ccccc2Cl)sc(=S)n1C`, `Cc1ccccc1NC(=O)c1cc(S(=O)(=O)N2CCOCC2)cs1` is higher in activation: -15.8% for the first, -11.8% for the second.

Compared with `CC12C(=O)N(n3cnnc3)C(=O)C1C1C=CC2C1` (stereo unspecified), `CC(c1ccccc1)n1c(NCCCn2ccnc2)nc2c1c(=O)[nH]c(=O)n2C` (stereo unspecified) is lower in activation: -8.37% for the first, -10.3% for the second.

Going from `CC(C)N(C(=O)Cn1c(SCC(=O)N2CCN(c3ccccc3)CC2)nc2ccccc21)C(C)C` to `O=C(CSc1nnc(-c2cccs2)n1-c1ccccc1)N1CCN(C(=O)c2ccco2)CC1`, the activation falls from -5.29% to -13.7%.

First: CC(=NCc1ccco1)C1=C(O)c2ccccc2C1=O
Second: Cc1nc2c(c(=O)n1Cc1ccco1)c1nc3ccccc3nc1n2Cc1ccccc1
The activation of the first is lower: -41.5% for the first, -11.7% for the second.

First: COc1ccc(Br)cc1S(=O)(=O)N1CCN=C1C
Second: CCOC(=O)CC1C(=O)NCCN1C(=O)COc1ccc(Br)cc1C (stereo unspecified)
The activation of the first is higher: -8.13% for the first, -21.1% for the second.

Compared with `O=[n+]1c2c(n([O-])c3cc(Br)ccc31)CCC2`, `CCOC(=O)c1cc2c(n(-c3ccc(C)cc3)c1=O)CCCC2=O` is lower in activation: 30.8% for the first, -11% for the second.

Compared with `Cc1c(C(=O)OCc2cc(=O)n3cc(Br)ccc3n2)oc2ccccc12`, `CCN(C(=O)CSc1ncn[nH]1)c1cccc2ccccc12` is lower in activation: 23% for the first, 4.77% for the second.

Going from `CCOCCCNS(=O)(=O)Cc1ccccc1` to `COC(=O)CCSc1nccn1Cc1ccccc1`, the activation falls from 6.43% to -3.3%.

Going from `CCOC(=O)C1=C(C)NC(C)=C(C(=O)OCC)C1C1=COCCO1` to `Cc1nn(-c2ccccc2)c(C)c1C(=O)OCC(=O)NC(=O)NC1CCCCC1`, the activation rises from -5.96% to 59.8%.

Going from `C=CCn1c(SCc2cc(C(=O)OC)c(C)o2)nnc1-c1ccncc1` to `C=CCn1c(N)c(C(=O)OCC(C)C)c2nc3ccccc3nc21`, the activation falls from 31.7% to -9.15%.

Going from `Clc1cccc(Cl)c1Cn1nnc(-c2cccs2)n1` to `O=C(NCc1cccnc1)c1cn(-c2ccccc2)nc1-c1cccs1`, the activation falls from 10.2% to -15.4%.

Compared with `COc1ccccc1CNCc1cccs1`, `COC(=O)c1cn(CC(=O)NCc2cccs2)c2ccccc12` is lower in activation: -7.11% for the first, -8.81% for the second.

Going from `NC(=NC(=O)c1ccccc1)C1=C(O)CCC1=O` to `Cn1c(=O)[nH]c(=O)c2c1nc(N1CCCCCC1)n2CC(=O)c1ccccc1`, the activation falls from 0% to -1.4%.

Compared with `Cc1ccsc1CNn1cnnc1SCc1ccccc1F`, `Fc1ccccc1CCNc1nnnn1-c1ccccc1` is lower in activation: -2.23% for the first, -5.46% for the second.

Going from `Cc1nnc(NC2=NCCCCC2)o1` to `CN(C(=O)CSc1nnnn1-c1ccccc1)C1CCCCC1`, the activation falls from 8.3% to -16.5%.

Going from `CCS(=O)(=O)N1CCN(C(=O)c2cccs2)CC1` to `Cc1ccc(S(=O)(=O)N2CCN(C(=O)CCC(=O)NC3CCCc4ccccc43)CC2)cc1` (stereo unspecified), the activation rises from -24.4% to -7.53%.

Going from `COc1ccccc1C(=O)Oc1ccc(N2C(=O)CCC2=O)cc1` to `COc1ccc(Cn2c(=O)sc3ccccc32)cc1OC`, the activation falls from 4.62% to -6.04%.

Going from `COC(C)(C)[C@]12CC(O)(C(C)C)ON1[C@H]1CCCCC1N2O` (stereo partly specified) to `Cc1cc(OCCN2CCCC2)ccc1C(C)C`, the activation falls from -2.77% to -12.4%.

First: C=C(C)Cn1c(SCC(=O)NCc2ccco2)nc2sc3c(c2c1=O)CCC3
Second: CCCCNC(=O)CSc1nnc(-c2ccco2)n1C
The activation of the first is higher: -21.3% for the first, -32.4% for the second.

Going from `Nn1c(SCC(=O)NC(=O)NC2CCCC2)nnc1-c1ccccc1F` to `COCCn1nnnc1CN1CCC(NC(=O)Nc2cccc(OC)c2)CC1`, the activation falls from 2.97% to 2.44%.

Going from `O=C(c1c(Cl)nc2sccn12)N1CCCc2ccccc21` to `Cc1nnc(SCC(=O)N2CCc3ccccc32)n1-c1ccccc1`, the activation rises from -24.6% to -18.6%.

First: CCC(=O)Nc1nc(OC)cc(OC)n1
Second: CCn1cc(C(=O)NCc2ccc(OC)cc2OC)c(=O)c2ccc(C)nc21
The activation of the first is lower: -18.3% for the first, -10.1% for the second.

First: CC(=O)c1cnc(Nc2nc(C)c3cc(C)ccc3n2)nc1C
Second: Cc1ccc(-c2noc(CCC(N)=O)n2)cc1
The activation of the first is higher: 13.5% for the first, 1.93% for the second.

Going from `O=C(O)Cc1ccc(NC(=O)c2cccs2)cc1` to `O=C(Cn1cc(C(=O)c2cccs2)c2ccccc21)NCc1cccs1`, the activation rises from -9.31% to 5.52%.

Compared with `COCCCNC(=O)c1c(F)c(F)c(F)c(F)c1F`, `CCCc1nnc(NC(=O)CN2C(=O)c3ccccc3S2(=O)=O)s1` is higher in activation: -31.9% for the first, -21.6% for the second.

First: COC(=O)[C@@H](NC(=O)NCc1cccc(OC)c1)C(C)C
Second: COc1ccccc1OCCC(=O)OCC(=O)NC(=O)NC(C)(C)C
The activation of the first is lower: -5.38% for the first, 4.86% for the second.

In the case of `O=P(O)(CP(=O)(c1ccccc1)c1ccccc1)c1ccccc1`, the activation is reported as -3.68%.

For `CCCCSc1nnc(-c2ccc(C)cc2)o1`, the activation was 65.5% (active).
For `Cc1c(C)c2cc3c4c(oc3c(C)c2oc1=O)CCCC4`, the activation was 102% (active).
In the case of `COCCCNC(=O)Cn1cc(C(=O)C2CC2)c2ccccc21`, the activation is reported as 72.8% (active).
For `CC(C)Cn1c(N)c(C(=O)NCc2cccs2)c2nc3ccccc3nc21`, the activation was 73.7% (active).

Source: PubChem BioAssay AID784 (The Scripps Research Institute Molecular Screening Center, 2007)
